# Measurements reported in PubChem BioAssay (EPA / NIEHS).
# Results filed as inconclusive are left out. The source made the active and inactive calls. The calls were made as follows, unless noted: active = hit-call score of the fitted dose curve at least 0.9, where 1 is the maximum; inactive = score below 0.9.
# Key:
# [1] = BSK_BT_PBMCCytotoxicity: PBMC Cytotoxicity Assessment in the BioMAP Diversity Plus: BT Assay (AID 2284225); details: primary human B cells with PBMC;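 also: PBMC viability measured by Alamar Blue dye reduction fluorescence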
# How it was run: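 PBMC (75,000/well) pretreated with compound 1 h, then activated with SEB and TSST-1 (20 ng/mL each final), incubated 90 h; Alamar Blue added 6 h, fluorescence read at 546/580 nm. Fitted relative to DMSO.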
# [2] = BSK_BT_Bcell_Proliferation: Viability Assessment in the BioMAP Diversity Plus: BT Assay for B cell Proliferation (AID 2284227); details: primary human B cells with PBMC
# How it was run: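 Read-out is absorbance at 560 nm from sulforhodamine B staining of total protein, reflecting relative cell numbers in a human B cell and PBMC co-culture after 72 h of chemical exposure. Values were referenced to DMSO.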
# [3] = read-out: Secreted IgG (sIgG), gene 3500; test: BSK_BT_sIgG: BioMAP Diversity Plus: BT Assay for Secreted IgG (sIgG) Biomarker Activity (AID 2284226); details: primary human B cells with PBMC
# How it was run: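 Human B cell plus PBMC co-culture; secreted IgG measured by ELISA 24 h after chemical dosing. Response fitted in positive direction relative to DMSO baseline.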
# [4] = CCTE_Mundy_HCI_Cortical_Synap_Neur_Matur_SynapseCount: CCTE's Synaptogenesis and Neurite Maturation Assay in rat cortical cells for Synapse Count, Mundy Lab (AID 2284218)
# How it was run: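 Rat primary cortical cultures, AraC at DIV 5, chemical dosing DIV 7 to DIV 12 (288.33 h). Fixed cells stained for MAP2, synaptophysin and Hoechst; synapses per neuron counted by high-content imaging, loss of signal versus DMSO.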
# [5] = CCTE_Mundy_HCI_Cortical_Synap_Neur_Matur_NeuriteCount: CCTE's Synaptogenesis and Neurite Maturation Assay in rat cortical cells for Neurite Count, Mundy Lab (AID 2284222);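 as to outcome: exposure from day 7 to day 12 in vitro with readout at day 12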
# How it was run: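 Primary rat cortical cells were plated, treated with AraC at DIV 5, then exposed to chemicals from DIV 7 through DIV 12. After fixation and immunostaining for MAP2 and synaptophysin, imaging quantified neurites, with DMSO as the negative control.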
# [6] = CCTE_Mundy_HCI_Cortical_Synap_Neur_Matur_CellBodySpotCount: CCTE's Synaptogenesis and Neurite Maturation Assay in rat cortical cells for Cell Body Spot Count, Mundy Lab (AID 2284223)
# How it was run: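 High-content imaging counts synaptophysin puncta on neuronal cell bodies per neuron after MAP2/synaptophysin immunostaining. Rat primary cortical cells, glia arrested with AraC at DIV 5, were exposed DIV 7–12; signal decrease measured against DMSO.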
# [7] = CCTE_Mundy_HCI_hNP1_Pro_ResponderAvgInten: CCTE's Proliferation Assay in human neuroprogenitor cells, Mundy Lab (AID 2284224; active = hit-call score of the fitted dose curve at least 0.9, where 1 is the maximum;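 also: human neural progenitor cells hNP1 derived from WA09 embryonic stem cells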)
# How it was run: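 Human neuroprogenitors (hNP1, WA09 lineage) receive test chemical after 40 to 44 hours of attachment. A four-hour BrdU pulse begins twenty hours later, followed by fixation and high content imaging; signal is referenced to DMSO controls.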
# [8] = CCTE_Mundy_HCI_hN2_NOG_NeuriteCount: CCTE's Neurite Outgrowth Assay in human hN2 cells for Neurite Count, Mundy Lab (AID 2284219; active = hit-call score of the fitted dose curve at least 0.9, where 1 is the maximum)
# How it was run: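 In this morphology assay, hNP1-derived neurons received test chemical 2 h post-plating and were fixed two days later in warm paraformaldehyde/sucrose containing Hoechst 33342. Neurites, labelled by rabbit anti-βIII-tubulin (1:800) and Alexa Fluor-488 (1:500), were counted automatically.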
# [9] = CCTE_Mundy_HCI_hN2_NOG_NeuriteLength: CCTE's Neurite Outgrowth Assay in human hN2 cells for Neurite Length, Mundy Lab (AID 2284220; active = hit-call score of the fitted dose curve at least 0.9, where 1 is the maximum)
# How it was run: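 Using βIII-tubulin immunofluorescence and Hoechst nuclear counterstain, this component quantifies neurite length in hNP1-derived neurons.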
# [10] = CCTE_Mundy_HCI_hN2_NOG_NeuronCount: CCTE's Neurite Outgrowth Assay in human hN2 cells for Neuron Count, Mundy Lab (AID 2284221; active = hit-call score of the fitted dose curve at least 0.9, where 1 is the maximum)
# How it was run: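 Read-out is the number of betaIII-tubulin-positive neurons imaged by automated high-content analysis, with DMSO as negative control.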
compound,measurement,setting,value
CC(C)N(C(=O)CCl)c1ccccc1,AC50,[1],20 µM (active)
same,AC50,[2],9.93 µM (active)
CC(C=O)Cc1ccc2c(c1)OCO2 (configuration not stated),outcome,[1],inactive
same,outcome,[2],inactive
c1ccc2sc(SNC3CCCCC3)nc2c1,AC50,[1],30.8 µM (active)
same,AC50,[2],29.3 µM (active)
C[C@]12CC[C@@H](O)C[C@@H]1CC[C@@H]1[C@@H]2CC[C@]2(C)C(=O)CC[C@@H]12,outcome,[1],inactive
same,AC50,[3],20 µM (active)
same,outcome,[2],inactive
CC(C)(C)c1cc([N+](=O)[O-])cc(C(C)(C)C)c1O,AC50,[1],26.2 µM (active)
same,AC50,[3],2.8 µM (active)
same,AC50,[2],13.3 µM (active)
Cc1ccccc1OP(=O)(Oc1ccccc1)Oc1ccccc1,outcome,[1],inactive
same,AC50,[3],30.9 µM (active)
same,outcome,[2],inactive
O=c1oc2ccccc2c(O)c1C(CC(O)c1ccc(-c2ccc(Br)cc2)cc1)c1ccccc1 (configuration not stated),outcome,[1],inactive
same,AC50,[3],20.8 µM (active)
same,outcome,[2],inactive
Cc1ccccc1OP(=O)(Oc1ccccc1C)Oc1ccccc1C,AC50,[4],3.85 µM (active)
same,outcome,[5],inactive
same,AC50,[6],4.04 µM (active)
same,AC50,[7],25.8 µM (active)
same,outcome,[1],inactive
same,AC50,[2],34.4 µM (active)
Cc1cc(Cl)ccc1OC(C)C(=O)O (configuration not stated),outcome,[1],inactive
same,outcome,[2],inactive
CCOC(=O)CC(=O)CCl,AC50,[1],19 µM (active)
same,AC50,[2],16.9 µM (active)
N#CCCC(Br)(C#N)CBr (configuration not stated),AC50,[1],9.18 µM (active)
same,AC50,[2],6.35 µM (active)
CS(=O)(=O)c1ccc(C(=O)C2C(=O)CCCC2=O)c(Cl)c1COCC(F)(F)F,outcome,[4],inactive
same,outcome,[5],inactive
same,outcome,[6],inactive
CCOCn1c(-c2ccc(Cl)cc2)c(C#N)c(Br)c1C(F)(F)F,AC50,[4],13.5 µM (active)
same,AC50,[5],16.4 µM (active)
same,AC50,[6],18.9 µM (active)
same,AC50,[7],9.2 µM (active)
O=C(CCl)NCO,outcome,[1],inactive
same,outcome,[2],inactive
CC(C)[C@@H](Nc1ccc(C(F)(F)F)cc1Cl)C(=O)OC(C#N)c1cccc(Oc2ccccc2)c1 (some centres not stated),outcome,[4],inactive
same,outcome,[5],inactive
same,outcome,[6],inactive
OC(Cc1ccccc1Cl)(Cn1[nH]cnc1=S)C1(Cl)CC1 (configuration not stated),AC50,[4],50 µM (active)
same,AC50,[5],50 µM (active)
same,outcome,[6],inactive
same,AC50,[7],31.6 µM (active)
same,outcome,[1],inactive
same,outcome,[2],inactive
CC1(C)[C@H](C(=O)O[C@H](C#N)c2cccc(Oc3ccccc3)c2)[C@@H]1/C=C(\Cl)C(F)(F)F,AC50,[4],2.13 µM (active)
same,AC50,[5],3.48 µM (active)
same,AC50,[6],3.52 µM (active)
same,outcome,[7],inactive
same,outcome,[1],inactive
same,outcome,[2],inactive
CCOC(=O)C(SP(=S)(OC)OC)c1ccccc1 (configuration not stated),outcome,[1],inactive
same,outcome,[2],inactive
Cc1cc(Cl)ccc1N,outcome,[1],inactive
same,outcome,[3],inactive
same,outcome,[2],inactive
CC(C)(COCC1CO1)COCC1CO1 (configuration not stated),outcome,[1],inactive
same,AC50,[3],16 µM (active)
same,AC50,[2],20 µM (active)
c1ccc(-c2cccc(-c3ccccc3)c2)cc1,AC50,[1],32.8 µM (active)
same,AC50,[3],15.7 µM (active)
same,AC50,[2],33.3 µM (active)
Cc1cc(C(F)(C(F)(F)F)C(F)(F)F)ccc1NC(=O)c1cccc(I)c1C(=O)NC(C)(C)CS(C)(=O)=O,outcome,[4],inactive
same,outcome,[5],inactive
same,outcome,[6],inactive
same,outcome,[7],inactive
OC(Cc1ccccc1Cl)(Cn1cncn1)C1(Cl)CC1 (configuration not stated),outcome,[1],inactive
same,outcome,[2],inactive
CNC(=O)CSP(=O)(OC)OC,outcome,[4],inactive
same,outcome,[8],inactive
same,outcome,[9],inactive
same,outcome,[5],inactive
same,outcome,[6],inactive
CCCCCCCCCCCCN(C)C,outcome,[1],inactive
same,outcome,[3],inactive
same,outcome,[2],inactive
NC(=O)c1ccc(N)nc1,AC50,[4],9.12 µM (active)
same,outcome,[8],inactive
same,outcome,[9],inactive
same,AC50,[10],0.000862 µM (active)
same,AC50,[5],18.7 µM (active)
same,outcome,[6],inactive
Nc1ccc(N)cc1,outcome,[1],inactive
same,outcome,[3],inactive
same,outcome,[2],inactive
CCOC(=O)CCN(SN(C)C(=O)Oc1cccc2c1OC(C)(C)C2)C(C)C,AC50,[1],25.9 µM (active)
same,AC50,[3],27.5 µM (active)
same,AC50,[2],28.9 µM (active)
C=CC(Cl)CCl (configuration not stated),outcome,[1],inactive
same,outcome,[2],inactive
O=S(=O)(c1ccc(Cl)cc1)c1cc(Cl)c(Cl)cc1Cl,outcome,[1],inactive
same,AC50,[2],30.1 µM (active)
CCCCN(CCCC)C(=S)[S-].CCCCN(CCCC)C(=S)[S-].[Ni+2],outcome,[1],inactive
same,outcome,[2],inactive
CCN(CC)C(=O)C(Cl)=C(C)OP(=O)(OC)OC,outcome,[1],inactive
same,outcome,[2],inactive
CCOP(=O)(OCC)OC(=CCl)c1ccc(Cl)cc1Cl,outcome,[1],inactive
same,outcome,[2],inactive
Cc1ccc2nc3sc(=O)sc3nc2c1,outcome,[1],inactive
same,AC50,[2],5 µM (active)
CC(C)=CC1C(C(=O)OCc2cccc(Oc3ccccc3)c2)C1(C)C (configuration not stated),outcome,[1],inactive
same,AC50,[2],31.4 µM (active)
Cc1cc(C(C)(C)c2ccc(O)c(C)c2)ccc1O,outcome,[1],inactive
same,outcome,[2],inactive
O=[N+]([O-])c1ccc(Nc2ccccc2)cc1,outcome,[1],inactive
same,outcome,[2],inactive
Cc1c([N+](=O)[O-])c(C)c([N+](=O)[O-])c(C(C)(C)C)c1[N+](=O)[O-],outcome,[1],inactive
same,outcome,[2],inactive
[Cl][Sn]([c]1ccccc1)([c]1ccccc1)[c]1ccccc1,AC50,[1],0.617 µM (active)
same,AC50,[2],0.423 µM (active)
Nc1c(Oc2ccccc2)cc(O)c2c1C(=O)c1ccccc1C2=O,outcome,[1],inactive
same,outcome,[2],inactive
CCOP(=O)(OCC)SCCSCC,outcome,[1],inactive
same,outcome,[2],inactive
Oc1c(Br)cc(Br)cc1Br,outcome,[1],inactive
same,outcome,[2],inactive
Oc1ccc(Cc2ccc(O)cc2)cc1,outcome,[1],inactive
same,outcome,[2],inactive
CCC(C)(C#N)N=NC(C)(C#N)CC (configuration not stated),outcome,[1],inactive
same,outcome,[2],inactive
C#CCOC(=O)/C=C(C)/C=C/CC(C)CCCC(C)C (configuration not stated),outcome,[1],inactive
same,outcome,[2],inactive
COCC(=O)N(c1c(C)cccc1C)[C@H](C)C(=O)OC,outcome,[1],inactive
same,outcome,[2],inactive
Cc1cccc(OP(=O)(Oc2cccc(C)c2)Oc2cccc(C)c2)c1,outcome,[1],inactive
same,outcome,[2],inactive
O=S(=O)(C(Cl)(Cl)Cl)C(Cl)(Cl)Cl,AC50,[1],3.65 µM (active)
same,AC50,[2],2.48 µM (active)
Oc1cccc(-c2ccccc2)c1,outcome,[1],inactive
same,outcome,[2],inactive
CCOP(=S)(OCC)SCS(=O)(=O)C(C)(C)C,outcome,[1],inactive
same,outcome,[2],inactive
Cc1ccc(OP(=O)(Oc2ccc(C)cc2C)Oc2ccc(C)cc2C)c(C)c1,AC50,[1],5.32 µM (active)
same,AC50,[2],20 µM (active)
NC(=O)CCl,outcome,[1],inactive
same,outcome,[2],inactive
O=[N+]([O-])c1cccc2ccccc12,outcome,[1],inactive
same,outcome,[2],inactive
CCOP(=S)(OCC)OP(=S)(OCC)OCC,outcome,[1],inactive
same,outcome,[2],inactive
O=C(O)COc1cc(Cl)c(Cl)cc1Cl,outcome,[1],inactive
same,outcome,[2],inactive
O=C1C=CC(=O)c2ccccc21,AC50,[1],0.686 µM (active)
same,AC50,[2],0.825 µM (active)
